Laboratory results from PubChem BioAssay (NCI).
About 79,000 compounds went through this panel and 15% of them were active in at least one assay; those are over-represented in the sample as a whole. Activity calls are given as the source filed them. No stated cut-off is given here; in the data, active means growth inhibition above about 70%; inactive means the rest. Where a SMILES comes first, the peptide text is derived from it. [ ]: non-standard residue; d: D form. The star is where a group is joined. Cbz = O=C(OCc1ccccc1)*; Dha = C=C(N)C(=O)O

assay: NCI Yeast Anticancer Drug Screen. Data for the mlh1 rad18 strain (AID 175); details: S. cerevisiae mlh1 rad18 strain growth inhibition; at 50.0 µM; active compounds read high
In short: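 Compound-treated yeast growth, normalised to vehicle controls. Strain bears defined DNA repair mutations.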

For `c1ccc(COC(c2ccccc2)(c2ccccc2)c2ccccc2)cc1`, which growth inhibition is on record?
Its growth inhibition is 27.9% (inactive).

Which growth inhibition does the source give for `N#CC(c1ccccc1)C1CCN(Cc2ccccc2)CC1` (stereo not given) here?
The growth inhibition was 33.1% (inactive).

Which growth inhibition does the source give for `O=c1n(CCO)nc2n1CCCN2` here?
The growth inhibition was 5.6% (inactive).

Which growth inhibition does the source give for `Cc1ccccc1C(=O)N1CCOCC1` here?
The growth inhibition was 21.4% (inactive).

Which growth inhibition does the source give for `CC1(C)CC(=O)C2(C)C(C1O)C2C1C2C(O)C(C)(C)CC(=O)C21C` (stereo not given) here?
The growth inhibition was -16.1% (inactive).

With `O=C(O)CSCCOCCSCC(=O)O` as the molecule, how does the growth inhibition read?
Its growth inhibition is -15.6% (inactive).

Which growth inhibition does the source give for `CCCCCSC` here?
Its growth inhibition is 28.6% (inactive).

With `c1ccc(B2OB(c3ccccc3CN3CCCC3)OB(c3ccccc3CN3CCCC3)O2)c(CN2CCCC2)c1` as the molecule, how does the growth inhibition read?
Its growth inhibition is 15.4% (inactive).

With `C=C(C)C1CC/C(C)=C/CC[C@]2(C)O[C@H]2CC/C(COC(C)=O)=C\[C@@H]1O` (stereo not given in full) as the molecule, how does the growth inhibition read?
The growth inhibition was -54.6% (inactive).

With `CCC(C)CCC(N)C(=O)O` (stereo not given) as the molecule, how does the growth inhibition read?
The growth inhibition was 1.75% (inactive).

For `c1cc2c3c(cccc3c1)-c1nc3ccccc3nc1-2`, which growth inhibition is on record?
Its growth inhibition is 19.8% (inactive).

For `Cc1nc(N)nc(C)c1N=Nc1cc(Cl)cc(Cl)c1`, which growth inhibition is on record?
Its growth inhibition is -7.85% (inactive).

For `CCCCCCCCCCCc1cc(=O)n(-c2cc(Cl)ccc2Cl)n1C`, which growth inhibition is on record?
The growth inhibition was 99.2% (active).

Which growth inhibition does the source give for `CCCCCNC(=O)C(C)O` (stereo not given) here?
The growth inhibition was 14.6% (inactive).

With `CC1C(c2ccccc2)=C(c2ccccc2)C(c2ccccc2)=C(c2ccccc2)C1c1ccccc1` (stereo not given) as the molecule, how does the growth inhibition read?
Its growth inhibition is -10.7% (inactive).

Which growth inhibition does the source give for `O=S(Cc1ccccc1)CC(O)CO` (stereo not given) here?
The growth inhibition was -0.85% (inactive).

Which growth inhibition does the source give for `NC(=NC1CCCCC1)c1ccc(C(=O)OCC2CCCCC2)cc1` here?
The growth inhibition was 26.4% (inactive).

With `CCCCC1(CCBr)C(=O)NC(=Nc2ccccc2)NC1=O` (stereo not given) as the molecule, how does the growth inhibition read?
Its growth inhibition is -13.9% (inactive).

Which growth inhibition does the source give for `Cn1c(=O)c2nsnc2n(C)c1=O` here?
The growth inhibition was 14.1% (inactive).

Which growth inhibition does the source give for `CC(=O)OC12c3ccccc3C(c3ccccc31)C1C(=O)N(c3ccccc3O)C(=O)C12` (stereo not given) here?
Its growth inhibition is 7.7% (inactive).

For `O=C(O)C(Nc1ccc(Cc2ccc(NC(C(=O)O)c3ccccc3)cc2)cc1)c1ccccc1` (stereo not given), which growth inhibition is on record?
The growth inhibition was 90% (active).

For `Cc1nc(-c2ccccc2)ncc1C(O)CN(C)C` (stereo not given), which growth inhibition is on record?
Its growth inhibition is -6.6% (inactive).

For `CNC(=O)c1ccccc1C(O)c1ccc(C)cc1` (stereo not given), which growth inhibition is on record?
Its growth inhibition is 20.6% (inactive).

Which growth inhibition does the source give for `CN(C)c1ccc(C2SCC(=O)N2NS(=O)(=O)c2cccc(C(=O)O)c2)cc1` (stereo not given) here?
The growth inhibition was -2.2% (inactive).

For `COc1cc(C(C)S(=O)(=O)O)ccc1O` (stereo not given), which growth inhibition is on record?
Its growth inhibition is -5.55% (inactive).

With `O=C1NCC/C1=C\c1ccccc1` as the molecule, how does the growth inhibition read?
The growth inhibition was -15.4% (inactive).

For `NC1=NC=NCN1c1ccc(N)cc1`, which growth inhibition is on record?
Its growth inhibition is 5.7% (inactive).

With `O=c1[nH]cnc2c1sc(=S)n2-c1ccccc1` as the molecule, how does the growth inhibition read?
Its growth inhibition is -2.4% (inactive).

For `CC(C)CCC[C@@H](C)[C@H]1CC[C@H]2[C@@H]3CC[C@H]4CC5(C[C@]4(C)[C@H]3CC[C@]12C)Nc1ccccc1S5` (stereo not given in full), which growth inhibition is on record?
Its growth inhibition is -40.7% (inactive).

With `Nc1nc(Sc2ccccn2)ccc1[N+](=O)[O-]` as the molecule, how does the growth inhibition read?
The growth inhibition was -6.45% (inactive).

For `O=C(O)/C=C(/C(=O)O)c1cccn1Cc1ccccc1`, which growth inhibition is on record?
Its growth inhibition is 16.4% (inactive).

Which growth inhibition does the source give for `c1ccc(CN2CCCNCC2)cc1` here?
The growth inhibition was -0.05% (inactive).

Which growth inhibition does the source give for `C=C(NC(=O)CNC(=O)OCc1ccccc1)C(=O)O` (Cbz-Gly-[Dha]-OH) here?
Its growth inhibition is 14% (inactive).

With `OCCCCCCOc1ccc(-c2cc(-c3ccccn3)nc(-c3ccccn3)c2)cc1` as the molecule, how does the growth inhibition read?
The growth inhibition was 65.5% (inactive).

Which growth inhibition does the source give for `Cc1ccccc1/C=N\N=C\c1ccco1` here?
Its growth inhibition is 44.6% (inactive).

With `O=C(CN1C(=O)c2ccccc2C1=O)C(O)CN1C(=O)c2ccccc2C1=O` (stereo not given) as the molecule, how does the growth inhibition read?
Its growth inhibition is 14.6% (inactive).

For `CC(NC(=O)OC(C)(C)C)C(=O)NC(Cc1ccccc1)C(=O)NCC(=O)ON=C1CCCC1` (stereo not given), which growth inhibition is on record?
Its growth inhibition is 23.6% (inactive).

With `Cc1cc(=O)[nH]c(NN2C(Cl)C(=O)C2c2ccc(Cl)cc2)n1` (stereo not given) as the molecule, how does the growth inhibition read?
Its growth inhibition is -18.4% (inactive).

With `CCOc1cc(=O)cc2n(-c3cc(OCC)c(OC)c(OCC)c3)c3ccccc3nc1-2` as the molecule, how does the growth inhibition read?
Its growth inhibition is -1.2% (inactive).

Which growth inhibition does the source give for `Cc1ccc(C(=O)O)c(=O)[nH]1` here?
The growth inhibition was -2% (inactive).
